Reference: the supplement of paper PMC10849652
The full data set covers some 8,800 targets. This sample favours those with a hit. About 0.5% of all pairs of compound and target were hits.

Experiments:
Assay in all cases: log2 fold change, soluble protein after heating vs DMSO (PISA); higher = thermal stabilisation; K562 lysate, 10 uM; active = over 0.2 and 3.5 SD of the protein, either way, in both replicates (recomputed)
erlotinib = compound: C#Cc1cccc(Nc2ncnc3cc(OCCOC)c(OCCOC)cc23)c1 [erlotinib]
Outline: (§1)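 Log-two fold change in thermal stability relative to solvent controls is reported from duplicates. For each sample, crude K562 extract from dounce-homogenised pellets in PBS pH 7.4 with 1 mM MgCl2, at 1 mg/mL protein, was treated with 10 μM compound for 30 min. Aliquots heated for 3 min across 48°C-58°C were pooled, brought to 0.5% NP-40 at 4°C and cleared at 21,000xg for 90 min. The supernatant was quantified by TMTpro 16plex LC-MS/MS with channel sums equalised.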

[1] = compound: C/C(=N\NC(=O)C1=CC(=CC=C1)S(=O)(=O)N2CCOCC2)/C3=C(C=CC(=C3)Cl)O
Outline: as §1

[2] = compound: C1=CC(=CC=C1C2=NC3=C(N2)C=C(C=C3)C(=O)N)OC4=CC=C(C=C4)Cl
Outline: as §1

[3] = compound: C1=CC2=C(C=CC(=C2)/C=C\3/C(=O)NC(=NCC4=CC=CS4)S3)N=C1
Outline: as §1

[4] = compound: C1=CC=C(C=C1)C2=NC(=C(N2)C3=CC=NC=C3)C4=CC(=C(C=C4)Cl)O
Outline: as §1

[5] = compound: C1=CC=C2C(=C1)C3=NNC4=CC=CC(=C43)C2=O
Outline: as §1

[6] = compound: C1CCN(C1)C(=O)NC2=CC=CC(=C2)NC3=NC=C(C(=N3)NCCC4=CN=CN4)Br
Outline: as §1

[7] = compound: C1CN(CCC1(CC2=CC=C(C=C2)Cl)N)C3=NC=NC4=C3C=CN4
Outline: as §1

IRAK-1-4 Inhibitor I = compound: C1COCCN1CCN2C3=CC=CC=C3N=C2NC(=O)C4=CC(=CC=C4)[N+](=O)[O-] [IRAK-1-4 Inhibitor I]
Outline: as §1

ralimetinib = compound: CC(C)(C)Cn1c(N)nc2ccc(-c3[nH]c(C(C)(C)C)nc3-c3ccc(F)cc3)nc21 [ralimetinib]
Outline: as §1

[8] = compound: CC(C)(O)CC(=O)NCCn1ccc2ncnc(Nc3ccc(Oc4cccc(C(F)(F)F)c4)c(Cl)c3)c21
Outline: as §1

[9] = compound: CC(C)C1=C2N=C(C=C(N2N=C1)NCC3=CC=CC=C3)NCCCCCCN
Outline: as §1

[10] = compound: CC1=C(C2=C(C=C1)C(=O)C3=CC=CC=C3N2CCCN)C
Outline: as §1

[11] = compound: CC1=C(C=C(C=C1)NC(=O)C2=CC(=CC=C2)N(C)C)NC(=O)C3=CC=C(C=C3)O
Outline: as §1

[12] = compound: CC1=C(C(CC(=O)N1)C2=CC=C(C=C2)C(F)(F)F)C(=O)NC3=C(C=C4C(=C3)C=NN4)F
Outline: as §1

[13] = compound: CC1=C(C=C(C=C1)NC(=O)C2=CC(=CC=C2)C(C)(C)C#N)NC3=CC4=C(C=C3)N=CN(C4=O)C
Outline: as §1

[14] = compound: CC(=O)c1cnc2ccc(-c3cc(Cl)c(O)c(Cl)c3)nc2c1N[C@H]1CC[C@H](CN(C)C)CC1
Outline: as §1

[15] = compound: CC1=CC=C(C=C1)SC2=C3C=C(SC3=CN=C2)C(=O)N
Outline: as §1

[16] = compound: C1=CC2=NC=CN=C2C=C1/C=C/3\C(=O)NC(=O)S3
Outline: as §1

ibrutinib = compound: C=CC(=O)N1CCC[C@@H](n2nc(-c3ccc(Oc4ccccc4)cc3)c3c(N)ncnc32)C1 [ibrutinib]
Outline: as §1

Measured: log2 fold change

CNK3/IPCEF1 isoform 2 (UniProt G9CGD6)
Chain of UniProt G9CGD6 (G9CGD6 whole entry, looked up): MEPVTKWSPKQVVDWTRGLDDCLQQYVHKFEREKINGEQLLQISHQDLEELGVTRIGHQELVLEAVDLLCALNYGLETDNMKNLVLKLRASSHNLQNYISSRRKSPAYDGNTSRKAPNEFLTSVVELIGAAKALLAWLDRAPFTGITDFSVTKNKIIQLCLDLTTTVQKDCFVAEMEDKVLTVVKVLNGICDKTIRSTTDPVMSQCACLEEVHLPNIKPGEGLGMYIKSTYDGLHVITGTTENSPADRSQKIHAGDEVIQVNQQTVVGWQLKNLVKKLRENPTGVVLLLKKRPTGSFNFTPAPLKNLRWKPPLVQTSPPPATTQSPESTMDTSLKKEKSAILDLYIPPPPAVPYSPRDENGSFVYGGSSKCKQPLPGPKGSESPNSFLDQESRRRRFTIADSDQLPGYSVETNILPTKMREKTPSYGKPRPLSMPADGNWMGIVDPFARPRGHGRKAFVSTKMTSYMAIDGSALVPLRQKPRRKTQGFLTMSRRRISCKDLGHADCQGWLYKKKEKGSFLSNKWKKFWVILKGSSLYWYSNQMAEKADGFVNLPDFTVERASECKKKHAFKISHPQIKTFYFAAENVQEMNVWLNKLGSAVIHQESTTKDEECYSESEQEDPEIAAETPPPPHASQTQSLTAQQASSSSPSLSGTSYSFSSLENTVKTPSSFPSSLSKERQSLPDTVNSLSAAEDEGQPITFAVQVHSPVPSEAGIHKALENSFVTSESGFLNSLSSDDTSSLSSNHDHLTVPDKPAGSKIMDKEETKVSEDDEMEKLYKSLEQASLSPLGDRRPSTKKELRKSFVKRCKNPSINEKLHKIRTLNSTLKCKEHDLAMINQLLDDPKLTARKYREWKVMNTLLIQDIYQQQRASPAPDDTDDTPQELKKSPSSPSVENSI
inactive: erlotinib 0.065 | [1] -0.008 | [2] 0.038 | [3] -0.082 | [4] -0.051 | [5] 0.053 | [6] 0.014 | [7] -0.048 | IRAK-1-4 Inhibitor I 0.105 | ralimetinib 0.215 | [8] -0.138 | [9] -0.096 | [10] 0.075 | [11] 0

DHX32 (UniProt Q7L7V1)
Chain of UniProt Q7L7V1 (Q7L7V1 whole entry, looked up): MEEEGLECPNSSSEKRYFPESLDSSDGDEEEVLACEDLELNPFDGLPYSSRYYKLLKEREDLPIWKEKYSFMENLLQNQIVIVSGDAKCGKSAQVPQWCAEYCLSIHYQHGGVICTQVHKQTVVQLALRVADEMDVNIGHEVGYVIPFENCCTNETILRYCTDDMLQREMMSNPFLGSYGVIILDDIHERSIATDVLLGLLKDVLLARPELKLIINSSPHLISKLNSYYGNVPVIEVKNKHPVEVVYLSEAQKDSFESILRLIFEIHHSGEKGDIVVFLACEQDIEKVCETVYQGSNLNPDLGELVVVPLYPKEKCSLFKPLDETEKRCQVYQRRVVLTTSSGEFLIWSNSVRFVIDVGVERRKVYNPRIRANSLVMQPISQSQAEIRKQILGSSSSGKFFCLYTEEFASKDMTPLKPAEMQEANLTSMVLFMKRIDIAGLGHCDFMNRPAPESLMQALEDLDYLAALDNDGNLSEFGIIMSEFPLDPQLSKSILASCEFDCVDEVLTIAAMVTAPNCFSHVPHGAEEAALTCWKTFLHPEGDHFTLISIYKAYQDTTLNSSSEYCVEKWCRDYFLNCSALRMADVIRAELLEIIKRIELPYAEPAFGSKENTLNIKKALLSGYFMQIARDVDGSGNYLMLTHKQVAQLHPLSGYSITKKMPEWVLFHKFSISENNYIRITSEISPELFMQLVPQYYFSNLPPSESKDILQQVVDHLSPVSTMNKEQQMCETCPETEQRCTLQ
inactive: erlotinib -0.083 | [1] -0.091 | [2] 0.098 | [3] -0.052 | [4] 0.013 | [5] 0.038 | [6] -0.145 | [7] 0.044 | IRAK-1-4 Inhibitor I 0.036 | ralimetinib 0.096 | [8] -0.144 | [12] 0.016 | [13] -0.023 | [11] 0.017
active: [9] -0.387

CPLX1 (UniProt O14810)
Chain of UniProt O14810 (O14810 whole entry, looked up): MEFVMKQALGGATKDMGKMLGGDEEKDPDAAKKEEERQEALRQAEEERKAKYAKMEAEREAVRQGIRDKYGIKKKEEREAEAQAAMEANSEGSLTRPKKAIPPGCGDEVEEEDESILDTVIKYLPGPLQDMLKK
active: [10] 0.874
inactive: [1] -0.059 | [3] 0.062 | [4] 0.012 | [5] 0.114 | [6] 0.012 | [7] -0.048 | IRAK-1-4 Inhibitor I 0.027 | [14] -0.071 | ralimetinib 0.079 | [8] -0.139 | [11] 0.037 | [15] 0.119

CIC (UniProt I3L1Q4)
inactive: [16] -0.03 | ibrutinib 0.005

CSNK2A1, A0A2R8Y4D6
inactive: [14] 0.172 | [15] -0.292

CSNK1D (UniProt P48730)
Chain of UniProt P48730 (P48730 whole entry, looked up): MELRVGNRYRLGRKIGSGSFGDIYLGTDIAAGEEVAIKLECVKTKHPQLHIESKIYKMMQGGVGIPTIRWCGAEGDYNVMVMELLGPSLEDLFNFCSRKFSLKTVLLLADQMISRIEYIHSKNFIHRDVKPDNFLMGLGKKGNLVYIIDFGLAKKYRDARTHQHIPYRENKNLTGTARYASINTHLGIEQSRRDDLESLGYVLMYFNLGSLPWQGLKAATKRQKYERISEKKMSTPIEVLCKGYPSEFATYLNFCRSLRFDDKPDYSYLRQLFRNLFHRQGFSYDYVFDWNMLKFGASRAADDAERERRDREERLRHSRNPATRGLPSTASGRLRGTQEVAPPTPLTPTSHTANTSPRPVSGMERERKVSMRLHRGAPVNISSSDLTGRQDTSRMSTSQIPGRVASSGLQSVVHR
inactive: [1] -0.32 | [3] -0.06 | [16] 0.039 | [4] 0.124 | [6] -0.031 | [7] 0.013 | IRAK-1-4 Inhibitor I -0.048 | ibrutinib -0.086 | ralimetinib -0.038 | [8] -0.112 | [12] 0.245 | [10] -0.151 | [13] -0.001 | [11] -0.143 | [15] 0.179
active: [5] 0.415 | [14] 0.494

CSDE1 isoform 3 (UniProt O75534)
Chain of UniProt O75534 (O75534 whole entry, looked up): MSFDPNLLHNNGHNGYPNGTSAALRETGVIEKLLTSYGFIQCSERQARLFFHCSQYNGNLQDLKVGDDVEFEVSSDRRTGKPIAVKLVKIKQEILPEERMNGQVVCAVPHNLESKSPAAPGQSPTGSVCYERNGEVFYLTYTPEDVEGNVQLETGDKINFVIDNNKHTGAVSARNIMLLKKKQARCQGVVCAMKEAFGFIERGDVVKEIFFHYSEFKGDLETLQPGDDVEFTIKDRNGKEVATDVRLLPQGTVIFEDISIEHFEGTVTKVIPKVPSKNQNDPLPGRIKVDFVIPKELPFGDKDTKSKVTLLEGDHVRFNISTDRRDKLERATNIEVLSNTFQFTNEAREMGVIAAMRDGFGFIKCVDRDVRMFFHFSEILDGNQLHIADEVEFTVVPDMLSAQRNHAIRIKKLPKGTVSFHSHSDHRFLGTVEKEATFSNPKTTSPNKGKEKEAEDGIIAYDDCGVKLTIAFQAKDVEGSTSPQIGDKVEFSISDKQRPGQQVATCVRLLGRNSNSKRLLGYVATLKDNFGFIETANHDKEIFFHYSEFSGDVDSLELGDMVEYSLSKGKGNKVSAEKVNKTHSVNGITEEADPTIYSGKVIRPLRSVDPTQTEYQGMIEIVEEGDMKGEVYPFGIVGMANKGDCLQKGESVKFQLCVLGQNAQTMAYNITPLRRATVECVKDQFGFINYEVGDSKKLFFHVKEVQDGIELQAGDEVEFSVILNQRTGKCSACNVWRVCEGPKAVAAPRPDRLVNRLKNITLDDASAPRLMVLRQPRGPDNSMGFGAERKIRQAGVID
inactive: [16] 0.13 | [4] 0.027 | IRAK-1-4 Inhibitor I -0.011 | ibrutinib 0.051 | [14] -0.331 | ralimetinib 0.047 | [8] 0.019 | [12] -0.112 | [13] -0.009 | [11] -0.137 | [15] 0.031

DALRD3 (UniProt Q5D0E6)
inactive: erlotinib 0.034 | [1] 0.152 | [2] 0.05 | [3] -0.413 | [5] 0.021 | [6] 0.031 | [7] -0.068 | [14] 0.028 | [9] -0.024 | [15] 0.037

CNOT2 (UniProt F8VRS8)
inactive: erlotinib 0.307 | [2] 0.101 | [9] -0.001

CSNK1G3 isoform 4 (UniProt Q9Y6M4)
inactive: [14] 0.235 | [15] -0.142

CINP isoform 3 (UniProt Q9BW66)
Chain of UniProt Q9BW66 (Q9BW66 whole entry, looked up): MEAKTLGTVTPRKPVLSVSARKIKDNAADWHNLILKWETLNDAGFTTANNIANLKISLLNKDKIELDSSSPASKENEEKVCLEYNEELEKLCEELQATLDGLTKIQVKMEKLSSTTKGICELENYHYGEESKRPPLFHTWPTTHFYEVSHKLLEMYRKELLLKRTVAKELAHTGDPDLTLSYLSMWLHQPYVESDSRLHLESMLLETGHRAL
inactive: [1] 0.016 | [3] 0.015 | [16] -0.015 | [4] 0.081 | [5] -0.102 | [6] -0.015 | [7] -0.056 | IRAK-1-4 Inhibitor I 0.074 | ibrutinib 0 | [14] -0.012 | ralimetinib 0.047 | [8] -0.051 | [12] 0.072 | [10] -0.168 | [13] 0.039 | [11] 0.009 | [15] -0.005

CLIP1 isoform 2 (UniProt P30622)
inactive: erlotinib -0.067 | [2] 0.056 | [16] -0.082 | [4] -0.055 | [6] 0.023 | [7] 0.023 | IRAK-1-4 Inhibitor I 0.026 | [14] 0.05 | ralimetinib -0.002 | [8] -0.04 | [9] -0.054 | [12] 0.017 | [10] -0.025 | [13] 0.053 | [11] 0.021 | [15] -0.088

CXCL14 (UniProt O95715)
Chain of UniProt O95715 (O95715 whole entry, looked up): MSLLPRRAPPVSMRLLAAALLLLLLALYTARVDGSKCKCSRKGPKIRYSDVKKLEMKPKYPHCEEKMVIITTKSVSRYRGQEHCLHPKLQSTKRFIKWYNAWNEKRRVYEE
inactive: [1] 0.119 | [3] -0.094 | [16] -0.09 | [5] -0.268 | [6] -0.444 | [7] 0.119 | ibrutinib -0.012

COPS9 (UniProt Q8WXC6)
Chain of UniProt Q8WXC6 (Q8WXC6 whole entry, looked up): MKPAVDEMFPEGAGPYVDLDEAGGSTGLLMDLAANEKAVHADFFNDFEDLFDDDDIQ
inactive: erlotinib -0.01 | [2] -0.362 | [4] 0.081 | IRAK-1-4 Inhibitor I -0.371 | [14] -0.059 | ralimetinib 0.146 | [8] -0.213 | [9] 0.173 | [11] 0.172 | [15] -0.184

CSAD isoform 3 (UniProt Q9Y600)
inactive: erlotinib -0.02 | [2] 0.064 | [16] -0.115 | [4] 0.044 | IRAK-1-4 Inhibitor I -0.02 | ibrutinib -0.224 | ralimetinib -0.019 | [8] -0.048 | [9] 0.041 | [13] -0.027 | [11] -0.033

DONSON (UniProt Q9NYP3)
Chain of UniProt Q9NYP3 (Q9NYP3 whole entry, looked up): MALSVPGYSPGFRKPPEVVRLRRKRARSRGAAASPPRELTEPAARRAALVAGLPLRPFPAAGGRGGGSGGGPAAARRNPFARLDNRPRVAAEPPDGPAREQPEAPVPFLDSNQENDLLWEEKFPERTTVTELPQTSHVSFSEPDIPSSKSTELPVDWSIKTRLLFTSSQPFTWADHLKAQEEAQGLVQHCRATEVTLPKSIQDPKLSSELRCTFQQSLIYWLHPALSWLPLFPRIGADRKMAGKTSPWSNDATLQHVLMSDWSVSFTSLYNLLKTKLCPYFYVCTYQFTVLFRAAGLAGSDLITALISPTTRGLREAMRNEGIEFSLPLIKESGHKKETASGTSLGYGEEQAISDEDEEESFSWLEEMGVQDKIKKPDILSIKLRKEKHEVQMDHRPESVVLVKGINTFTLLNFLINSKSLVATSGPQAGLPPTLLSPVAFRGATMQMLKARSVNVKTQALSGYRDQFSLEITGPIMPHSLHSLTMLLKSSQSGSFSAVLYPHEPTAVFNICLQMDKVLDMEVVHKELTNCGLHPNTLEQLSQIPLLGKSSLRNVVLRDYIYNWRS
inactive: erlotinib 0 | [2] 0.051 | [16] 0.014 | [4] 0.06 | IRAK-1-4 Inhibitor I -0.021 | ibrutinib 0.059 | [14] 0.002 | ralimetinib -0.033 | [8] 0.074 | [9] -0.022 | [12] -0.071 | [10] -0.037 | [13] 0.062 | [11] -0.096 | [15] -0.013

DAZAP1 (UniProt K7EQ02)
inactive: [12] 0.033

DESI2 (UniProt Q9BSY9)
Chain of UniProt Q9BSY9 (Q9BSY9 whole entry, looked up): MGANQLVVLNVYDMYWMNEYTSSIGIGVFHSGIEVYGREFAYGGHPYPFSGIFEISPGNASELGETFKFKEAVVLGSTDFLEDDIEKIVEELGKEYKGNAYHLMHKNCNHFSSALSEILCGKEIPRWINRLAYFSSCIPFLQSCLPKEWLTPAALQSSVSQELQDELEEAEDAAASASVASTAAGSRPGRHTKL
inactive: [1] 0.195 | [3] -0.043 | [5] 0.119 | [6] 0.002 | [7] 0.067

CHEK2 (UniProt O96017)
Chain of UniProt O96017 (O96017 whole entry, looked up): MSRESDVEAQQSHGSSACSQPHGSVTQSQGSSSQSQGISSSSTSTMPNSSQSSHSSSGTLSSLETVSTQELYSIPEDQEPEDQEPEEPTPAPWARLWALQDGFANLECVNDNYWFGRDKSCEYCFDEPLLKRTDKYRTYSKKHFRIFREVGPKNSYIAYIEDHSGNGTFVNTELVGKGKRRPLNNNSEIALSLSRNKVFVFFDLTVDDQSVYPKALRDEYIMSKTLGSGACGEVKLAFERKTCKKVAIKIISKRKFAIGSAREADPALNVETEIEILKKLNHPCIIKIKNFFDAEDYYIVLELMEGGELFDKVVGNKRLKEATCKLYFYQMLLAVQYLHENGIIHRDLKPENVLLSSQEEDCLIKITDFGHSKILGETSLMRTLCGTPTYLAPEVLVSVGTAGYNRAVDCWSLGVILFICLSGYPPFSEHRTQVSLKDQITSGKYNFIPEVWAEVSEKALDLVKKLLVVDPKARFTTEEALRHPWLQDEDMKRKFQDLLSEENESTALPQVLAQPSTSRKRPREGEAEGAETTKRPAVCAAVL
inactive: erlotinib -0.042 | [1] -0.006 | [3] 0.05 | [16] 0.053 | [4] 0.018 | [5] 0.148 | [6] 0.11 | [7] -0.035 | IRAK-1-4 Inhibitor I -0.031 | ibrutinib 0.04 | [14] -0.043 | ralimetinib -0.011 | [8] 0.081 | [9] 0.211 | [12] 0.013 | [10] -0.002 | [13] -0.041 | [11] 0.073 | [15] 0.013

CSRP2 (UniProt Q16527)
Chain of UniProt Q16527 (Q16527 whole entry, looked up): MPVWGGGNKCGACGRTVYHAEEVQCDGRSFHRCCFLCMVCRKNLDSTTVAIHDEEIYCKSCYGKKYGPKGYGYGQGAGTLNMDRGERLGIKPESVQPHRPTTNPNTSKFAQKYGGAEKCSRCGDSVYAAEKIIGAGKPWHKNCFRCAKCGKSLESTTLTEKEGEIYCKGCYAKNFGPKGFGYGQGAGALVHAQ
inactive: [16] -0.097 | [6] 0.043 | [7] -0.003 | ibrutinib 0.054 | [13] 0.271
